Data on 9 molecules can be found in PubChem BioAssay (NCI).

Compounds without any hit were thinned out: in the full panel of roughly 83,000, 20% have a hit.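 Interpretation: 100, growth as untreated; towards 0, rising growth inhibition; 0, no net growth; 0 to -100, cell death. Compounds scoring below 10 were considered active.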 A number with no mark means an inactive call. Calls of active or inactive are those of the source.

Among the test systems are SR leukemia; RPMI-8226 leukemia; OVCAR-8 ovarian; OVCAR-5 ovarian; OVCAR-4 ovarian; SK-OV-3 ovarian; IGROV1 ovarian; OVCAR-3 ovarian; HS 578T breast; NCI/ADR-RES ovarian; T-47D breast; BT-549 breast; MDA-MB-435 melanoma; SW-620 colon; MCF7 breast; HCC-2998 colon; KM12 colon; HCT-116 colon.
Assay in all cases: NCI-60 one-dose screen, 48 h (100 = growth as untreated, 0 = no growth, -100 = all killed)
Details in all cases: 10 µM unless noted

For `O=C(c1c[nH]c2ccccc12)c1n[nH]c(=S)n1-c1ccc([N+](=O)[O-])cc1`, the growth is 92% in the assay on SR leukemia; 68.4% with RPMI-8226 leukemia; 97.1% in the assay with OVCAR-8 ovarian; 101% in the assay on OVCAR-5 ovarian; 85% in the assay with OVCAR-4 ovarian; 95.4% with SK-OV-3 ovarian. Besides, the growth in the assay with IGROV1 ovarian was 73.1%; in the assay on OVCAR-3 ovarian it was 95.3%; with HS 578T breast it was 92.8%; with NCI/ADR-RES ovarian it was 106%; with T-47D breast it was 40.4%; in the assay with BT-549 breast, 117%. In addition, the growth was 104% in the assay with MDA-MB-435 melanoma; 100% with SW-620 colon; 63.3% in the assay with MCF7 breast; 58.5% in the assay with HCC-2998 colon; 67.4% with KM12 colon.

Take `COc1cc(Cc2cc(OC)c(O)c(OC)c2)cc(OC)c1O`: the growth with SR leukemia is 28%; in the assay with RPMI-8226 leukemia it was 92.7%; in the assay with OVCAR-8 ovarian it was 100%; with OVCAR-5 ovarian, 112%; in the assay with OVCAR-4 ovarian, 107%; in the assay with SK-OV-3 ovarian, 98.3%. Moreover, the growth with IGROV1 ovarian was 91.6%; in the assay with OVCAR-3 ovarian, 96.2%; in the assay with HS 578T breast, 92.3%; in the assay with NCI/ADR-RES ovarian, 52.8%; with T-47D breast, 109%; in the assay on BT-549 breast, 87.8%. In addition, the growth in the assay on MDA-MB-435 melanoma is 2.4% (active); in the assay with MCF7 breast, 68.1%; with HCT-116 colon it was 85.6%; in the assay on HCC-2998 colon, 73.5%; with KM12 colon, 55.7%.

On to `CC(C)(C)CC(C)(C)Nc1c(-c2c(O)c3ccccc3oc2=O)nc2sc3ccccc3n12`, for which the growth with SR leukemia was 30.3%; with RPMI-8226 leukemia, 8.98% (active); with OVCAR-8 ovarian it was 22.2%; with OVCAR-5 ovarian, 66.9%; in the assay on OVCAR-4 ovarian, 41.9%; with SK-OV-3 ovarian, 30.4%. The growth in the assay with IGROV1 ovarian is 29.5%; with OVCAR-3 ovarian, 55.2%; in the assay on HS 578T breast, 30.1%; in the assay on NCI/ADR-RES ovarian, 40.1%; in the assay on T-47D breast it was 15.9%; in the assay with BT-549 breast, 51.9%. Further, the growth in the assay on MDA-MB-435 melanoma is 47.9%; with SW-620 colon, 21.3%; in the assay with MCF7 breast, 28.9%; in the assay on HCC-2998 colon, 52.6%; with KM12 colon it was 45.1%.

For `CN(C)C1CN(C(=O)c2cc(-c3ccc4ncnc(N5CCc6cc(F)c(Cl)cc65)c4c3)cnc2N)C1`, the growth was 13.3% in the assay on SR leukemia; -10.8% (active) in the assay on RPMI-8226 leukemia; 16% with OVCAR-8 ovarian; 28.1% in the assay with OVCAR-5 ovarian; 5.94% (active) in the assay on OVCAR-4 ovarian; 23.1% in the assay on SK-OV-3 ovarian. For the same molecule, the growth is -33.6% (active) in the assay on IGROV1 ovarian; -16.5% (active) in the assay with OVCAR-3 ovarian; -24.1% (active) with HS 578T breast; 21.1% in the assay with NCI/ADR-RES ovarian; 4.73% (active) with T-47D breast; -12.8% (active) in the assay with BT-549 breast. In addition, the growth with MDA-MB-435 melanoma is 9.39% (active); in the assay on SW-620 colon it was 19.1%; with MCF7 breast, 5.85% (active); in the assay with HCC-2998 colon, 15.3%; in the assay with KM12 colon it was 18.2%.

Take `COc1ccc(-c2cc(-c3cn(-c4cccc(Cl)c4)nc3-c3ccc(OC)cc3)on2)cc1`: the growth was 68.4% with SR leukemia; 88.3% with RPMI-8226 leukemia; 93.7% with OVCAR-8 ovarian; 111% in the assay with OVCAR-5 ovarian; 106% in the assay with OVCAR-4 ovarian; 98% in the assay on SK-OV-3 ovarian. The growth in the assay with IGROV1 ovarian is 97.5%; with OVCAR-3 ovarian, 103%; in the assay on HS 578T breast, 96.3%; in the assay on NCI/ADR-RES ovarian, 100%; in the assay with T-47D breast it was 95%; with BT-549 breast, 121%. The growth in the assay with MDA-MB-435 melanoma is 110%; with MCF7 breast it was 86.6%; in the assay on HCT-116 colon it was 101%; with HCC-2998 colon it was 101%; in the assay with KM12 colon, 92.5%.

Take `CC(O)CNC(Cc1ccccc1)c1ccc2c(c1)OCO2` (stereo not drawn): the growth in the assay with SR leukemia was 101%; in the assay with RPMI-8226 leukemia, 90.3%; in the assay on OVCAR-8 ovarian it was 97.1%; in the assay on OVCAR-5 ovarian, 59.6%; in the assay with OVCAR-4 ovarian, 102%; with SK-OV-3 ovarian, 66.2%. Besides, the growth is 101% with IGROV1 ovarian; 98.7% with OVCAR-3 ovarian; 103% with HS 578T breast; 94.7% in the assay with NCI/ADR-RES ovarian; 47.2% in the assay with T-47D breast; 57.9% in the assay on BT-549 breast. For the same molecule, the growth is 99.6% in the assay on MDA-MB-435 melanoma; 91.5% with MCF7 breast; 62.1% with HCT-116 colon; 104% in the assay on HCC-2998 colon; 99.3% with KM12 colon.

Turning to `CCOC(=O)c1cnn(CC(C)O)c1NC(=O)NCc1ccccc1C(F)(F)F` (stereo not drawn), the growth in the assay with SR leukemia is 82.3%; in the assay with RPMI-8226 leukemia, 116%; in the assay with OVCAR-8 ovarian, 97.6%; in the assay on OVCAR-5 ovarian, 102%; in the assay with OVCAR-4 ovarian, 98.6%; in the assay with SK-OV-3 ovarian it was 101%. Moreover, the growth was 95.5% in the assay with IGROV1 ovarian; 108% in the assay on OVCAR-3 ovarian; 110% with HS 578T breast; 100% with NCI/ADR-RES ovarian; 105% with T-47D breast; 91.4% in the assay with BT-549 breast. The growth is 104% in the assay with MDA-MB-435 melanoma; 95.5% in the assay on MCF7 breast; 84.8% in the assay with HCT-116 colon; 93.8% in the assay on HCC-2998 colon; 99.4% in the assay with KM12 colon.

Regarding `Fc1cc2[nH]ncc2c2c3c(c(-c4cn[nH]c4C(F)(F)F)nc12)CCCC3`, the growth with SR leukemia is -30.2% (active); with RPMI-8226 leukemia, 8.27% (active); in the assay on OVCAR-8 ovarian it was 6.94% (active); with OVCAR-5 ovarian, 4.77% (active); with OVCAR-4 ovarian it was 24.1%; in the assay with SK-OV-3 ovarian, -24.5% (active). For the same molecule, the growth in the assay with IGROV1 ovarian is 0.245% (active); in the assay with OVCAR-3 ovarian, -11.3% (active); with HS 578T breast it was -18.4% (active); with NCI/ADR-RES ovarian, 45.6%; in the assay on T-47D breast, -16.2% (active); in the assay on BT-549 breast, -64.2% (active). Further, the growth is 26.2% in the assay on MDA-MB-435 melanoma; 2.27% (active) with MCF7 breast; 1.05% (active) in the assay on HCT-116 colon; -14.2% (active) in the assay with HCC-2998 colon; 9.4% (active) in the assay on KM12 colon.

Regarding `C#Cc1cccc(Nc2ncnc3cc(NC(=O)CCl)ccc23)c1`, the growth in the assay on SR leukemia is -37.5% (active); in the assay with RPMI-8226 leukemia, -43.7% (active); with OVCAR-8 ovarian it was -11.7% (active); with OVCAR-5 ovarian it was -91% (active); in the assay with OVCAR-4 ovarian, -60.1% (active); in the assay on SK-OV-3 ovarian, -0.177% (active). Also, the growth in the assay with IGROV1 ovarian was -56.6% (active); in the assay on OVCAR-3 ovarian, -88.7% (active); in the assay with HS 578T breast, -2.33% (active); in the assay with NCI/ADR-RES ovarian it was -28.6% (active); in the assay on T-47D breast it was -52.7% (active); with BT-549 breast, -76.7% (active). Further, the growth is -70.8% (active) in the assay on MDA-MB-435 melanoma; -61.6% (active) with SW-620 colon; -50.4% (active) in the assay with MCF7 breast; -88.3% (active) in the assay with HCC-2998 colon; -74.3% (active) in the assay with KM12 colon.
